Shown are actives, neighbours in structure and some others; about 2.3% of the full set was active somewhere.
ALOX12 inh: inhibitors of human 12S-lipoxygenase ALOX12 | AID 1671190 | 580,000 compounds, 1.1% hits | Potency, µM (highest dose often 108 µM), hits mostly inhibitors | purified 12hLO, xylenol orange hydroperoxide absorbance | P18054
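Hydroperoxide product was detected by ferrous iron/xylenol orange as the 573 to 405 nm absorbance ratio. Arachidonic acid at 40 uM (final) was turned over for 30 min at room temperature by 150 nM human 12hLO, pH 7.0 Hepes buffer, after 15 min compound preincubation.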
GRP78 ERSR act: ER stress response induction in glioma; 420,000 compounds, 0.02% hits; Potency, µM, actives largely listed as activators; U87-MG GRP78 promoter luciferase reporter, 16 h; AID 602332; also: series mostly up to about 76 µM; nearly all actives have a fitted effect of over 35% in size
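Stably transfected U87-MG glioma cells carrying a GRP78-based luciferase sensor; 16 h compound incubation. Luminescence end-point read 10 min after Bright-Glo addition at room temperature.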
PTHR1 agonist: activates the human parathyroid hormone receptor PTHR1. Q03431. Potency, µM (top dose mostly 115 µM), hits mostly activators. HEK293 GP2 PTHR1 cells, GloSensor cAMP luminescence, 1 h. AID 743266. 410,000 compounds, 0.075% hits; also: nearly all actives have a fitted effect of over 55% in size
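HEK-293-derived GP2 cells expressing PTHR1 and a GloSensor cAMP reporter, 3,000/well, plated overnight, given luciferin plus IBMX (each 0.5 mM as added) for 1 h at 37 °C, then compound for 1 h at 37 °C. Luminescence was read after 15 min at room temperature.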
GLS inh: blocks human kidney-isoform glutaminase activity; GLS enzymatic activity, qHTS titration; Potency, µM (titrated, usually from 45.5 µM), actives largely listed as inhibitors; 410,000 compounds, 0.21% hits; AID 624170; O94925
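Human kidney-isoform GLS in 45 mM KH2PO4 pH 8.2, 0.02% Tween-20, with compound, started with 1mM L-Glutamine (added stock). Glutamate oxidase/HRP/Amplex red coupled fluorescence read at start and after 30 min at RT.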
GLP-1R inv ag: acts as inverse agonist at human GLP-1 receptor. P43220. HEK293 GLP-1R CRE-luciferase, luminescence, 24 h; GLP-1R form is constitutively active. Potency, µM (top dose mostly 38.3 µM), most hits filed as inhibitors. 410,000 compounds, 1.6% hits; also: nearly all actives have a fitted effect of over 55% in size
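GLP-1R inverse agonism mode: basal reporter luminescence in engineered HEK293 cells measured after one day of compound exposure at 37 deg C, with a 12 min room-temperature detection step.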
GLP1R ag: activates the human GLP-1 receptor | AID 624172 | HEK293 GLP-1R CRE-luciferase, luminescence, 4-6 h; cells express a hypersensitive GLP-1R form | 380,000 compounds, 0.007% hits | Potency, µM (doses to about 45.6 µM), usual class: activators
Numbers stand for hits; - = inactive; ? = inconclusive; . = no result given. Calls follow the shape of the dose curve; as a rule, active = well fitted curve in the direction sought with a large enough effect; inconclusive = small, poorly fitted or top-dose-only effect, or another doubt; inactive = no such curve, though single readings can be large; an effect the other way counts as inactive or inconclusive.

SMILES	ALOX12 inh	GRP78 ERSR act	PTHR1 agonist	GLS inh	GLP-1R inv ag	GLP1R ag
COc1ccc(NC(=O)CC2C(=O)N(Cc3cccs3)C(=S)N2C(C)C)cc1 (configuration not stated)	-	-	-	-	?	-
C=CC(COCc1ccccc1)N([C@@H](Cc1ccccc1)C(=O)OC)S(=O)(=O)c1ccccc1Br (some centres not stated)	-	-	-	-	3.5µM	-
c1ccc(Cc2nn3c(Cn4nnc5ccccc54)nnc3s2)cc1	56.2µM	-	-	-	-	-
CCCn1c(=N)n(CC(=O)c2ccc(Cl)cc2)c2ccccc21	-	-	-	-	7.94µM	-
C=C1c2ccccc2O[C@H](C(=O)OCC)[C@@H]1C1CCCCC1	20µM	-	-	-	?	-
CCOc1cccc2cc(C(=O)Oc3ccc(OC)cc3)c(=O)oc12	35µM	-	-	-	-	-
Cc1cc(Br)cc(C)c1C(=O)O	-	.	.	.	.	.
CC(=O)Nc1nc(COc2ccccc2)cs1	-	-	-	-	-	-
O=C(NC(NNc1ccc([N+](=O)[O-])cc1)(C(F)(F)F)C(F)(F)F)c1ccc(Cl)cc1	35µM	-	-	-	?	-
COc1ccc(/C=C/c2cc(C(=O)O)c3ccccc3n2)cc1OC	17.8µM	.	.	.	.	.
COc1ccc(C(=O)/C=C/c2cn(CC(O)CN3CCc4ccccc43)c3ccccc23)cc1OC (configuration not stated)	-	-	-	-	10µM	.
COc1ccc(/C=C(/C#N)C(=O)Nc2cccc3ncccc23)cc1OC	15.8µM	.	.	.	.	.
Cc1nc(-c2ccccc2)sc1C(=O)Nc1ccc(C(C)C)cc1	-	.	.	.	.	.
CC1=NN(c2ccc(C(=O)O)c(N)c2)C(=O)C1	-	-	-	?	-	-
c1ccc(Sc2ccncc2)cc1	-	-	-	-	-	-
CO/C([O-])=N/c1c[n+](-c2ccc(Cl)cc2)no1	25µM	-	-	-	-	-
C=CCn1c(Cc2cccs2)nnc1SCC(=O)c1cccc(Br)c1	-	-	-	-	5.62µM	-
Cc1ccc(S(=O)(=O)/N=C(/Nc2ccc([N+](=O)[O-])cc2)c2ccccc2)cc1	45µM	-	?	-	?	-
COC(=O)c1cc(Br)ccc1O	-	.	.	.	.	.
N#CC1=C(N)SC(N)=C(C#N)C1c1cccc(O)c1	32µM	-	-	-	-	-
N#Cc1cccc(NC(=O)NCCNC(=O)Nc2cccc(C#N)c2)c1	-	.	.	.	.	.
CCCn1c(C)cnc1C1CCN(S(=O)(=O)c2cc(OC)ccc2OC)C1 (configuration not stated)	-	.	.	.	.	.
O=C(CP(=O)(c1ccccc1)c1ccccc1)Nc1nc2ccc(Cl)cc2s1	-	-	-	-	11µM	-
O=C(Nc1cccc(C(=O)Nc2ccc(Br)cc2)c1)c1ccccc1	-	-	-	-	-	-
COc1cccc(C2CC(=O)Nc3cc(OC)c(OC)c(OC)c32)c1OC (configuration not stated)	-	-	-	-	-	?
SMILES	ALOX12 inh	GRP78 ERSR act	PTHR1 agonist	GLS inh	GLP-1R inv ag	GLP1R ag
Cc1ccccc1C(=O)NC1CCCCC1	-	.	.	.	.	.
O=C(Nc1cccc(S(=O)(=O)N2CCCCC2)c1)C1CC(=O)N(C2CCCC2)C1 (configuration not stated)	-	.	.	.	.	.
Cc1ccncc1-c1c(C)nn2c1N(Cc1cccc(O)c1)CCC2	31.6µM	.	.	.	.	.
CCOC(=O)Cc1csc(SCC(=O)Nc2cc(Cl)ccc2Oc2ccccc2)n1	-	-	-	-	10µM	-
COc1cc(CNc2ccc(N3CCOCC3)cc2)ccc1OCC(=O)NC(C)(C)C	-	-	-	-	-	-
CN(C)CCCNC(=S)NCCc1ccccc1	-	.	.	.	.	.
Cc1ccc(C)c(S(=O)(=O)N2CCN(C(=O)NC(C)CCc3ccccc3)CC2)c1 (configuration not stated)	-	.	.	.	.	.
Cc1ccc(S(=O)(=O)/N=C2/NC(=O)/C(=C\c3ccco3)S2)cc1	?	-	-	-	-	-

Assay outcomes (PubChem)
